Inconclusive results are not listed. Values without a mark were called inactive. Calls follow the shape of the dose curve; as a rule, active = well fitted inhibition curve with a large enough effect; inconclusive = small, poorly fitted or top-dose-only effect; inactive = flat fitted curve, though single readings scatter.
System: 7G8
Test: qHTS profiling for inhibitors of Plasmodium falciparum proliferation (AID 504749);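 also: 0% = DMSO vehicle and full inhibition = artemisinin control; nearly all actives have a fitted effect of over 60% in size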
Conditions: P. falciparum in erythrocytes, SYBR Green DNA, 72 h; series mostly up to 28.7 µM; activity, negative = inhibition: at the top concentration
Summary of the method: (§1)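 Parasite proliferation within erythrocytes, 72 h exposure. Endpoint: SYBR Green I fluorescence after overnight lysis at room temperature. Controls: 0.29 uM artemisinin, DMSO.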

| Structure (SMILES) | activity, negative = inhibition |
| --- | --- |
| O=C1Nc2ccc(Cl)cc2C(c2ccccc2Cl)=NC1O (stereo not given) | -16.4% |
| CCC(C)(C)c1ccc(O)cc1 | -7.57% |
| CNC(C)(C)Cc1ccccc1 | -6.41% [at 12.8 µM] |
| CCCCC/C=C\C/C=C\C/C=C\C/C=C\CCCC(=O)NCC(=O)O | -4.42% [at 2.67 µM] |
| C[C@]12CCC(=O)C=C1CC[C@@H]1[C@@H]2CC[C@]2(C)C(=O)CC[C@@H]12 | -11.7% |
| CN1C(=O)CCS(=O)(=O)C1c1ccc(Cl)cc1 (stereo not given) | 7.18% |
| CC(C)NC(C)C | 4.64% |
| CCC1(c2ccccc2)C(=O)N(COC)C(=O)N(COC)C1=O | 1.89% |
| Nc1ccccc1C(=O)O | 7.07% |
| O=P1(N(CCCl)CCCl)NCCCO1 (stereo not given) | -19.1% |
| O=C(Nc1ccc(Br)cc1)c1cc(Br)cc(Br)c1O | 0.228% |
| O=c1oc2ccccc2c(O)c1Cc1c(O)c2ccccc2oc1=O | -13.8% [at 12.8 µM] |
| Clc1ccc2c(c1)C(c1ccccc1)=NCc1nncn1-2 | -11.2% |
| COP(=S)(OC)Oc1ccc(S(=O)(=O)N(C)C)cc1 | 1.1% |
| CC(C)c1cccc(C(C)C)c1O | 8.69% |
| Nc1nc(N)nc(NC2CC2)n1 | -8.25% |

System: AA1029
Test: as above
Conditions: P. falciparum in erythrocytes, SYBR Green DNA, 72 h; series mostly up to 28.7 µM; activity, negative = inhibition: at the top concentration
Summary of the method: as §1

| Structure (SMILES) | activity, negative = inhibition |
| --- | --- |
| O=C1Nc2ccc(Cl)cc2C(c2ccccc2Cl)=NC1O (stereo not given) | 0.807% |
| CCC(C)(C)c1ccc(O)cc1 | 3.12% |
| CNC(C)(C)Cc1ccccc1 | 0.204% [at 12.8 µM] |
| CCCCC/C=C\C/C=C\C/C=C\C/C=C\CCCC(=O)NCC(=O)O | -5.7% [at 2.67 µM] |
| C[C@]12CCC(=O)C=C1CC[C@@H]1[C@@H]2CC[C@]2(C)C(=O)CC[C@@H]12 | 0.745% |
| CN1C(=O)CCS(=O)(=O)C1c1ccc(Cl)cc1 (stereo not given) | -1.29% |
| CC(C)NC(C)C | -11.2% |
| CCC1(c2ccccc2)C(=O)N(COC)C(=O)N(COC)C1=O | -1.67% |
| Nc1ccccc1C(=O)O | 5.92% |
| C[C@](O)(CS(=O)(=O)c1ccc(F)cc1)C(=O)Nc1ccc(C#N)c(C(F)(F)F)c1 | 2.61% |
| O=P1(N(CCCl)CCCl)NCCCO1 (stereo not given) | 16.2% |
| O=C(Nc1ccc(Br)cc1)c1cc(Br)cc(Br)c1O | 7.07% |
| O=C(O)CCCc1ccc(N(CCCl)CCCl)cc1 | -0.954% |
| O=c1oc2ccccc2c(O)c1Cc1c(O)c2ccccc2oc1=O | 10.8% [at 12.8 µM] |
| Clc1ccc2c(c1)C(c1ccccc1)=NCc1nncn1-2 | 2.03% |
| CN1C(=O)COc2c(C(=O)NC3CN4CCC3CC4)cc(Cl)cc21 (stereo not given) | 20.5% |
| COP(=S)(OC)Oc1ccc(S(=O)(=O)N(C)C)cc1 | 9.91% |
| CC(C)c1cccc(C(C)C)c1O | 1.18% |
| Nc1nc(N)nc(NC2CC2)n1 | -0.0566% |
